The source of these data is PubChem BioAssay.

The subject of test [1] is Aerobactin synthetase IucA (Klebsiella pneumoniae). The test can be described thus: IucA aerobactin synthetase inhibitors, biochemical, Tocris library, absorbance (AID 1345561; call rule not given here;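 note: 100% = enzyme without compound and 0% = no enzyme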). As to conditions: purified IucA enzyme assay, absorbance (OD) read-out; stronger effect = lower value;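 tested at 8 µM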.
The nature of test [2]: sensitizers of A549 cells to miR-34 induction, primary screen, imaging, A549 dox-inducible miR-34, nuclei and caspase counts (AID 1347080;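 active = compounds whose cell count with miR-34 switched on is under 0.7 times the count with it off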). As to conditions: A549 miR-34 inducible, Hoechst nuclei count, 48 h.
Test [3] is described as follows: viability rescue of complex I mutant cybrids, primary screen, cell-based, galactose medium, ATP luminescence (AID 1645843).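 Note: positive z means more ATP and so rescue of galactose-driven cybrid death.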 As to conditions: complex I mutant cybrid cells, 72 h, stronger effect = higher value.
The mark [4] stands for this setting: stronger effect = lower value, cell number ratio, induced over uninduced.
Setting [5] is: measured here: relative caspase fold change +Dox/-Dox.
Setting [6] is: measured here: total cells with miR-34 induction, stronger effect = lower value.
[7] abbreviates: measured here: total cells without miR-34 induction.

Calls of active or inactive are those of the source.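 Rule for the calls, unless noted: active = z-score of at least 1.8 in each of two replicates, scored against plate mean and spread of sample wells; inactive = the rest.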

In general, remaining activity refers to the signal under treatment as a percentage of the control signal. `Cc1c(C(=O)NC2CCCCC2)sc2nc3ccc(N)cc3n12`: the remaining activity in test [1] is 120% (inactive). The fold change in test [2] (setting [4]) is 0.889 (inactive); in test [2] (setting [5]) it was 1.46. For the same molecule, the cell count in test [2] (setting [6]) is 5970; in test [2] (setting [7]), 6720. The z-score in test [3] was -0.625 (inactive).

For the molecule `N[C@@H](CC(=O)Nc1ccc(Oc2cc(F)c(F)cc2Br)cc1)C(=O)O`, in test [1], the remaining activity is 98.2% (inactive). Also, the fold change in test [2] (setting [4]) is 0.952 (inactive); in test [2] (setting [5]), 1.1. Further, the results for the cell count in test [2] (setting [6]) and in test [2] (setting [7]) were 7870 and 8270, respectively. For the same molecule, the z-score in test [3] was 0.265 (inactive).

For `CNC(=O)[C@H]1O[C@@H](n2cnc3c(NCc4cccc(I)c4)ncnc32)[C@H](O)[C@@H]1O`, in test [1], the remaining activity was 116% (inactive). Besides, the fold change was 0.865 (inactive) in test [2] (setting [4]) and 0.723 in test [2] (setting [5]). Moreover, the cell count in test [2] (setting [6]) came out at 8280; in test [2] (setting [7]), 9570. In addition, the z-score in test [3] was 2.99 (active).

On to `N[C@H](C(=O)O)c1ccc(C(=O)O)c(C(=O)O)c1`, for which the remaining activity in test [1] was 126% (inactive). The values for the fold change in test [2] (setting [4]) and in test [2] (setting [5]) were 0.986 (inactive) and 0.559, respectively. Further, the cell count came to 9860 in test [2] (setting [6]) and 10000 in test [2] (setting [7]). The z-score in test [3] is -0.145 (inactive).

With `OC(c1ccccc1)C1CCN(CCc2ccccc2)CC1` (centres undefined), the remaining activity in test [1] is 96.8% (inactive). The figures for the fold change in test [2] (setting [4]) and in test [2] (setting [5]) were 0.917 (inactive) and 0.92, respectively. Besides, the cell count in test [2] (setting [6]) came out at 8660; in test [2] (setting [7]), 9440. Also, the z-score in test [3] was -0.035 (inactive).

Regarding `NC(C(=O)O)c1cc(O)ccc1Cl` (centres undefined), the remaining activity in test [1] was 120% (inactive). For the same molecule, the fold change in test [2] (setting [4]) is 1.01 (inactive); in test [2] (setting [5]), 0.855. In addition, the cell count amounted to 9170 in test [2] (setting [6]) and 9110 in test [2] (setting [7]). For the same molecule, in test [3], the z-score was 4.21 (active).

In the case of `COc1ccccc1N1CCN(CCCCN2C(=O)CCC2=O)CC1`, in test [1], the remaining activity is 103% (inactive). In addition, the figures for the fold change in test [2] (setting [4]) and in test [2] (setting [5]) were 0.855 (inactive) and 0.698, respectively. Moreover, the cell count in test [2] (setting [6]) turned out to be 8300; in test [2] (setting [7]), 9700. In addition, in test [3], the z-score is -0.25 (inactive).

For `CC(=O)N[C@H](Cc1c[nH]c2ccccc12)C(=O)OCc1cc(C(F)(F)F)cc(C(F)(F)F)c1`, the remaining activity in test [1] was 106% (inactive). Moreover, the fold change in test [2] (setting [4]) is 0.923 (inactive); in test [2] (setting [5]), 0.896. Further, the cell count was found to be 8110 in test [2] (setting [6]) and 8790 in test [2] (setting [7]). In test [3], the z-score was -0.035 (inactive).

Consider `CN1CCN(C(=O)c2nc3ccc(Cl)cc3[nH]2)CC1`, for which the remaining activity in test [1] was 102% (inactive). Further, the fold change in test [2] (setting [4]) was 0.91 (inactive); in test [2] (setting [5]), 1.56. The figures for the cell count in test [2] (setting [6]) and in test [2] (setting [7]) were 8900 and 9780, respectively. Also, in test [3], the z-score was 0.84 (inactive).

With `Nc1nnc(Sc2ncc([N+](=O)[O-])s2)s1`, in test [1], the remaining activity is 119% (inactive). For the same molecule, the results for the fold change in test [2] (setting [4]) and in test [2] (setting [5]) were 0.911 (inactive) and 4.18, respectively. In addition, the cell count in test [2] (setting [6]) was found to be 3000; in test [2] (setting [7]), 3290. Also, the z-score in test [3] is -1.04 (inactive).

As for `C[C@]12CC[C@@H]3c4ccc(O)cc4C[C@@H](CCCCCCCCCS(=O)CCCC(F)(F)C(F)(F)F)C3[C@@H]1CC[C@@H]2O` (some centres undefined), in test [1], the remaining activity was 117% (inactive). Besides, the fold change in test [2] (setting [4]) is 0.929 (inactive); in test [2] (setting [5]) it was 0.852. For the same molecule, the cell count in test [2] (setting [6]) was 6320; in test [2] (setting [7]), 6800. Besides, the z-score in test [3] was 0.9 (inactive).

Take `O=C1c2ccccc2C(Cc2ccnc(F)c2)(Cc2ccnc(F)c2)c2ccccc21`: the remaining activity in test [1] is 102% (inactive). Further, the fold change in test [2] (setting [4]) is 0.93 (inactive); in test [2] (setting [5]), 1.37. The cell count in test [2] (setting [6]) was 8150; in test [2] (setting [7]), 8760. For the same molecule, the z-score in test [3] is 0.3 (inactive).

With `COC(=O)[C@H]1C2C[C@H]3c4[nH]c5ccccc5c4CCN3C[C@H]2CC[C@@H]1O` (some centres undefined), the remaining activity in test [1] was 106% (inactive). In addition, the values for the fold change in test [2] (setting [4]) and in test [2] (setting [5]) were 0.968 (inactive) and 0.826, respectively. In addition, the cell count in test [2] (setting [6]) stood at 8540; in test [2] (setting [7]), 8820. For the same molecule, the z-score in test [3] was -0.115 (inactive).

Turning to `CCC(=O)NC1CCc2cccc(OC)c2C1` (centres undefined), in test [1], the remaining activity was 123% (inactive). The fold change is 1.01 (inactive) in test [2] (setting [4]) and 0.925 in test [2] (setting [5]). Besides, the cell count in test [2] (setting [6]) was found to be 8550; in test [2] (setting [7]), 8470. In addition, the z-score in test [3] is -0.165 (inactive).

With `O=C1c2ccccc2CCC1CNCCc1ccc(O)cc1` (centres undefined), the remaining activity in test [1] was 104% (inactive). Moreover, the fold change is 0.994 (inactive) in test [2] (setting [4]) and 0.835 in test [2] (setting [5]). The cell count in test [2] (setting [6]) came to 8920; in test [2] (setting [7]), 8970. For the same molecule, in test [3], the z-score was -1.23 (inactive).

With `N=C(N)c1ccc(N2CCN(C3CCN(CC(=O)O)CC3)CC2)cc1`, the remaining activity in test [1] was 115% (inactive). In addition, the results for the fold change in test [2] (setting [4]) and in test [2] (setting [5]) were 1 (inactive) and 0.72, respectively. In addition, the cell count in test [2] (setting [6]) was 9390; in test [2] (setting [7]) it was 9350. Further, in test [3], the z-score is -0.165 (inactive).

As to `Nc1nc2c(nc(Br)n2[C@@H]2O[C@@H]3COP(=O)(O)O[C@H]3[C@H]2O)c(=O)[nH]1`, in test [1], the remaining activity was 113% (inactive). Also, the values for the fold change in test [2] (setting [4]) and in test [2] (setting [5]) were 0.972 (inactive) and 0.761, respectively. For the same molecule, the cell count in test [2] (setting [6]) amounted to 9650; in test [2] (setting [7]), 9930. In test [3], the z-score is -0.25 (inactive).

Turning to `CNC(=O)Oc1ccc2c(c1)C1(C)CCN(C)C1N2C` (centres undefined), in test [1], the remaining activity is 128% (inactive). Further, the figures for the fold change in test [2] (setting [4]) and in test [2] (setting [5]) were 0.943 (inactive) and 1.32, respectively. Besides, the values for the cell count in test [2] (setting [6]) and in test [2] (setting [7]) were 9440 and 10000, respectively. For the same molecule, the z-score in test [3] was -1 (inactive).

Regarding `COC(=O)C1=C(C)NC(C)=C(C(=O)NCCCN2CCC(c3ccccc3)(c3ccccc3)CC2)C1c1ccc([N+](=O)[O-])cc1` (centres undefined), the remaining activity in test [1] is 98% (inactive). For the same molecule, the fold change in test [2] (setting [4]) is 0.668 (active); in test [2] (setting [5]), 1.88. For the same molecule, the results for the cell count in test [2] (setting [6]) and in test [2] (setting [7]) were 294 and 441, respectively. For the same molecule, the z-score in test [3] was -0.7 (inactive).

Turning to `c1ccc2sc(N3CCN(Cc4ccc5c(c4)OCO5)CC3)nc2c1`, in test [1], the remaining activity was 98.7% (inactive). In addition, the fold change was 0.958 (inactive) in test [2] (setting [4]) and 0.859 in test [2] (setting [5]). In addition, the cell count in test [2] (setting [6]) amounted to 9100; in test [2] (setting [7]), 9500. Besides, in test [3], the z-score is -0.155 (inactive).

Turning to `N[C@@H](Cn1ccc(=O)n(Cc2ccccc2C(=O)O)c1=O)C(=O)O`, the remaining activity in test [1] is 102% (inactive). Besides, the fold change in test [2] (setting [4]) was 0.972 (inactive); in test [2] (setting [5]) it was 1.26. Further, the cell count in test [2] (setting [6]) stood at 8660; in test [2] (setting [7]) it was 8900. Further, the z-score in test [3] is 0.025 (inactive).

Consider `COc1ccccc1N1CCN(CCn2c(=O)[nH]c3c([nH]c4ccccc43)c2=O)CC1`, for which the remaining activity in test [1] is 108% (inactive). For the same molecule, the fold change in test [2] (setting [4]) is 0.88 (inactive); in test [2] (setting [5]), 0.64. Moreover, the values for the cell count in test [2] (setting [6]) and in test [2] (setting [7]) were 8910 and 10100, respectively. In addition, in test [3], the z-score is 1.92 (active).

As for `c1ccc(Oc2nc(NC3CCCCC3)c3[nH]cnc3n2)cc1`, the remaining activity in test [1] was 110% (inactive). Further, the fold change was 0.921 (inactive) in test [2] (setting [4]) and 1.13 in test [2] (setting [5]). The cell count turned out to be 7420 in test [2] (setting [6]) and 8060 in test [2] (setting [7]). For the same molecule, the z-score in test [3] is -0.49 (inactive).

In the case of `OC[C@H]1O[C@@H](n2cnc3c(NC4CCCC4)ncnc32)[C@H](O)[C@@H]1O`, the remaining activity in test [1] was 123% (inactive). The fold change in test [2] (setting [4]) was 0.882 (inactive); in test [2] (setting [5]), 0.89. The cell count turned out to be 9040 in test [2] (setting [6]) and 10200 in test [2] (setting [7]). Also, in test [3], the z-score was 0.51 (inactive).
